Measurements published in PubChem BioAssay (Tox21).
Records with an inconclusive call do not appear. The source made the active and inactive calls. Unless noted, the call rests on the fitted dose curve.

How the values were obtained:
[1] = Nuclear factor erythroid 2-related factor 2/antioxidant responsive element (Nrf2/ARE) small molecule agonists: qHTS cell viability counter screen in human keratinocytes (AID 1919968; active means well fitted curve in the direction sought with a large enough effect in the repeat runs; an effect the other way counts as inactive or inconclusive; further: nearly all actives have a fitted effect of over 55% in size)
Summary of the method: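 Seed 1,500 KeratinoSens cells per well, then incubate 5 h at 37 C/5% CO2. Add compounds in DMSO and incubate 23 h. Add CellTiter-Fluor, wait 1 h and read fluorescence.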

[2] = Nuclear factor erythroid 2-related factor 2/antioxidant responsive element (Nrf2/ARE) small molecule agonists: luciferase reporter gene qHTS assay in human keratinocytes (AID 1919969); further: nearly all actives have a fitted effect of over 35% in size
[3] = molecular target: Gonadotropin-releasing hormone receptor (Homo sapiens) (UniProt P30968); assay: Human gonadotropin-releasing hormone receptor (GnRHR) small molecule agonists, calcium flux assay in GnRHR-HEK293 cells (AID 1920063); further: nearly all actives have a fitted effect of over 35% in size
Summary of the method: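 Cells: HEK293 stably expressing human GnRHR. Steps: overnight (18 h) culture, 1 h calcium dye loading at 37 C, compound addition, kinetic fluorescence read at 480/540 nm. Each compound tested at 15 concentrations in triplicate.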

[4] = molecular target: KiSS-1 receptor (Homo sapiens) (UniProt Q969F8); assay: Human kisspeptin (KISS1R) small molecule agonists, calcium flux assay in KISS1R-HEK293 cells (AID 1920064; active means well fitted curve in the direction sought with a large enough effect in the repeat runs; an effect the other way counts as inactive or inconclusive)
Summary of the method: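 Cells plated and incubated 18 h; dye added, 1 h at 37 C; compounds in DMSO pinned in; signal read at 480/540 nm every second for 3 min. Each compound tested at 15 concentrations in triplicate.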

[5] = G protein-coupled receptor (GPCR) small molecule agonists, calcium flux assay: HEK293 wild type cell line counter screen (AID 1920065)
Summary of the method: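 Counter-screen of the Tox21 10K library for non-specific calcium release: dye-loaded cells received compounds in DMSO and were monitored by kinetic fluorescence (480/540 nm, 3 min). Fifteen concentrations, run in triplicate.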

[6] = p53 small molecule agonists, cell-based qHTS assay with rat liver microsomes (AID 1963578)
Summary of the method: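 Quantitative HTS of the Tox21 10K library: p53RE-bla cells, rat liver microsomes plus NADPH at 0.5 mg/mL final each, 16 h at 37 C, beta-lactamase fluorescence detection.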

[7] = p53 small molecule agonists, cell-based qHTS assay with human liver microsomes: qHTS cell viability counter screen (AID 1963579); further: nearly all actives have a fitted effect of over 45% in size
Summary of the method: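 Viability of p53RE-bla cells is measured as CellTiter-Glo luminescence following a 16 h, 37 C incubation with compound, liver microsomes from human donors and NADPH.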

[8] = p53 small molecule agonists, cell-based qHTS assay with rat liver microsomes: qHTS cell viability counter screen (AID 1963580); further: nearly all actives have a fitted effect of over 45% in size
Summary of the method: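 p53RE-bla HCT-116 cells were exposed 16 h at 37 C to compounds with rat liver microsomes (0.5 mg/mL) and NADPH (0.5 mg/mL). Viability was measured in the same wells as ATP content by CellTiter-Glo luminescence.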

[9] = p53 small molecule agonists, cell-based qHTS assay: qHTS cell viability counter screen (AID 1963581); further: nearly all actives have a fitted effect of over 45% in size
Summary of the method: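 Cells: HCT-116 with p53 response element-driven beta-lactamase. Treatment: 16 h, 37 C, compounds in DMSO. Read: CellTiter-Glo luminescence after 30 min RT.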

[10] = p53 small molecule agonists, cell-based qHTS assay (AID 1963582; active means well fitted activation curve with a large enough effect in the signal ratio in the repeat runs, not every such curve was filed as active; the % refers to the signal ratio)
Summary of the method: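 Quantitative HTS in p53RE-bla cells: after a 5 h settling period, compounds delivered in DMSO were left on cells for 16 h at 37 C, and reporter induction was measured as fluorescence following 2 h substrate loading.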

[11] = molecular target: 5-hydroxytryptamine receptor 2A (Homo sapiens) (UniProt P28223); assay: 5-hydroxytryptamine receptor 2A (HTR2A) small molecule agonists, cell-based qHTS assay (AID 1963587); further: nearly all actives have a fitted effect of over 30% in size
Summary of the method: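 CHO cells stably expressing human HTR2A, plated 18 h, loaded with calcium dye 1 h at 37 C. Agonist mode: compounds added and intracellular calcium fluorescence recorded kinetically for 2 min at 1 sec intervals.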

[12] = molecular target: Muscarinic acetylcholine receptor M1 (Homo sapiens) (UniProt P11229); assay: Cholinergic receptor muscarinic 1 (CHRM1) small molecule antagonists, cell-based qHTS assay (AID 1963588); further: nearly all actives have a fitted effect of over 40% in size
Summary of the method: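 CHRM1-CHO calcium-flux assay, antagonist mode. Cells were seeded 18 h, dye-loaded 1 h at 37 C and given compound for 5 min at RT, then acetylcholine was added at 50nM. FDSS fluorescence was read 3 min; 15 concentrations, three runs.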

[13] = molecular target: Muscarinic acetylcholine receptor M1 (Homo sapiens) (UniProt P11229); assay: Cholinergic receptor muscarinic 1 (CHRM1) small molecule agonists, cell-based qHTS assay (AID 1963589); further: nearly all actives have a fitted effect of over 35% in size
Summary of the method: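 Agonist-mode qHTS in CHO cells stably carrying human muscarinic M1. Intracellular calcium is tracked by fluorescence every second after compound transfer; each compound runs at 15 concentrations in three independent runs.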

[14] = cAMP Responsive Elements (CRE) small molecule agonists, cell-based qHTS assay (AID 1963590)
Summary of the method: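 Agonist mode qHTS in CRE-bla HEK 293T cells: compounds dosed from DMSO for 3 h at 37 C/5% CO2, followed by LiveBLAzer B/G FRET substrate for 2 h at room temperature.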

[15] = cAMP Responsive Elements (CRE) small molecule antagonists, cell-based qHTS assay (AID 1963591; active means well fitted inhibition curve with a large enough effect in the signal ratio in the repeat runs, not every such curve was filed as active; the % refers to the signal ratio)
Summary of the method: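 Antagonist mode: test compounds are co-incubated with the adenylyl cyclase activator NKH477 (0.25 uM final) on CRE-bla HEK293T cells for 3 h at 37 °C, followed by LiveBLAzer substrate loading.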

[16] = molecular target: Beta-2 adrenergic receptor (Homo sapiens) (UniProt P07550); assay: Adrenergic beta2 receptor (ADRB2) small molecule antagonists, cell-based qHTS assay (AID 1963592); further: series mostly up to about 92 µM; nearly all actives have a fitted effect of over 50% in size
Summary of the method: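 Cells (CHO, stable ADRB2 overexpression) incubated 18-20hr at 37C; compounds added from DMSO; agonist mix (1nM isoproterenol, 100uM IBMX, 25uM Ro-20-1724) added; 0.5hr RT; d2-cAMP and anti-cAMP-cryptate added; 1hr RT; 665/615 nm read.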

[17] = molecular target: Beta-2 adrenergic receptor (Homo sapiens) (UniProt P07550); assay: Adrenergic beta2 receptor (ADRB2) small molecule agonists, cell-based qHTS assay (AID 1963593);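 further: CHO cells stably overexpressing human ADRB2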
Summary of the method: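 CHO cells stably over-expressing ADRB2 were plated overnight at 37C, then dosed with compounds plus a stimulation mix containing 100uM IBMX and 25uM Ro-20-1724 for 0.5hr at room temperature. cAMP was measured by HTRF competition, 1hr.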

[18] = molecular target: D(2) dopamine receptor (Homo sapiens) (UniProt P14416); assay: Dopamine D2 receptor (DRD2) small molecule antagonists, cell-based qHTS assay (AID 1963595; active means well fitted inhibition curve with a large enough effect in the signal ratio in the repeat runs, with a control signal flat; the % refers to the signal ratio)
Summary of the method: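 HTRF cAMP read-out at 665 and 620 nm emission (340 nm excitation). Antagonist mode: compounds were tested against 12 nM quinpirole in DRD2-HEK293 cells, with 200 nM NKH477 raising cAMP and 0.1 mM Ro20-1724 blocking its breakdown.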

[19] = molecular target: 5-hydroxytryptamine receptor 2A (Homo sapiens) (UniProt P28223); assay: 5-hydroxytryptamine receptor 2A (HTR2A) small molecule antagonists, cell-based qHTS assay (AID 1963586); further: nearly all actives have a fitted effect of over 45% in size
Summary of the method: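 Antagonist-mode intracellular calcium assay: DOI (4 nM) added after 5 min compound pre-incubation at room temperature to dye-loaded HTR2A-CHO cells. Fluorescence followed for 3 min, sampled every second.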

[20] = molecular target: D(2) dopamine receptor (Homo sapiens) (UniProt P14416); assay: Dopamine D2 receptor (DRD2) small molecule agonists, cell-based qHTS assay (AID 1963594); further: nearly all actives have a fitted effect of over 35% in size
Summary of the method: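 HEK293 cells stably expressing human DRD2, pre-treated with PDE inhibitor Ro20-1724 (0.1 mM final) and compound 10 min at room temperature, then stimulated with NKH477 (200nM […]) for 30 min. cAMP read by HTRF (665/620 nm).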

Measured: Potency

5-hydroxytryptamine receptor 2A (Homo sapiens), sequence (P28223 whole entry, looked up): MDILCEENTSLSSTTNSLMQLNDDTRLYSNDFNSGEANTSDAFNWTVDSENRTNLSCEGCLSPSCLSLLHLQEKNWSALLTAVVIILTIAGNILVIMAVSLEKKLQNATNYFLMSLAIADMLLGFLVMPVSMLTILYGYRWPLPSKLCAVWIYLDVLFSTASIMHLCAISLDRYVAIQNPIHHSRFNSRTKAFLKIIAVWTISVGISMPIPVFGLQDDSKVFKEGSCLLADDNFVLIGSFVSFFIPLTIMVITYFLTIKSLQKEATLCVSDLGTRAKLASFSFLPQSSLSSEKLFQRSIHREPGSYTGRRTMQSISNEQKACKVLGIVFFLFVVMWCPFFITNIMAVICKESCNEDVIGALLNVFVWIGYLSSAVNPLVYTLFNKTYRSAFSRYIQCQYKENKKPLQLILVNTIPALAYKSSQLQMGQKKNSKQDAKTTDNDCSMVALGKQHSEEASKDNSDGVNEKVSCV
KiSS-1 receptor (Homo sapiens), sequence (Q969F8 whole entry, looked up): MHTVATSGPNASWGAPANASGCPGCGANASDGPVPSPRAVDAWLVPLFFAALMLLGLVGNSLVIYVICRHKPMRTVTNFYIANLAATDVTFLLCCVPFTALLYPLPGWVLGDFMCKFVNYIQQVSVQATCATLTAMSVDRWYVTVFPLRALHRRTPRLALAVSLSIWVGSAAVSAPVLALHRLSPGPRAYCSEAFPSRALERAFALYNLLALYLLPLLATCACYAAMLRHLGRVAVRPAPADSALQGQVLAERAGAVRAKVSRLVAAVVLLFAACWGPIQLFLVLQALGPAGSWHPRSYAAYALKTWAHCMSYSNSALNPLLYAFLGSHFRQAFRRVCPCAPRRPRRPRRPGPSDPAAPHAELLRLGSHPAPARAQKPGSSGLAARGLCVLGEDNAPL
Beta-2 adrenergic receptor (Homo sapiens), sequence (P07550 whole entry, looked up): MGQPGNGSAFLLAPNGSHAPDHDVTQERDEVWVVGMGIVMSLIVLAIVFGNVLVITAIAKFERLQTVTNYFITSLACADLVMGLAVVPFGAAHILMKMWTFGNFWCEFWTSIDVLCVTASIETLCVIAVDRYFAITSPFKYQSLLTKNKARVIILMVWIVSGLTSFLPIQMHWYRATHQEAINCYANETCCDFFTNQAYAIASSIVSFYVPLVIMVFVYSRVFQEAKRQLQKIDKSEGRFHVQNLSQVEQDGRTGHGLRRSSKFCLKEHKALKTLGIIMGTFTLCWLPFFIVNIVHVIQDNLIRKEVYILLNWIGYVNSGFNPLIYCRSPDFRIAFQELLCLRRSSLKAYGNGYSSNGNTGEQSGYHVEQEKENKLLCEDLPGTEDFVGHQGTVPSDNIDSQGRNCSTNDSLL
Muscarinic acetylcholine receptor M1 (Homo sapiens), sequence (P11229 whole entry, looked up): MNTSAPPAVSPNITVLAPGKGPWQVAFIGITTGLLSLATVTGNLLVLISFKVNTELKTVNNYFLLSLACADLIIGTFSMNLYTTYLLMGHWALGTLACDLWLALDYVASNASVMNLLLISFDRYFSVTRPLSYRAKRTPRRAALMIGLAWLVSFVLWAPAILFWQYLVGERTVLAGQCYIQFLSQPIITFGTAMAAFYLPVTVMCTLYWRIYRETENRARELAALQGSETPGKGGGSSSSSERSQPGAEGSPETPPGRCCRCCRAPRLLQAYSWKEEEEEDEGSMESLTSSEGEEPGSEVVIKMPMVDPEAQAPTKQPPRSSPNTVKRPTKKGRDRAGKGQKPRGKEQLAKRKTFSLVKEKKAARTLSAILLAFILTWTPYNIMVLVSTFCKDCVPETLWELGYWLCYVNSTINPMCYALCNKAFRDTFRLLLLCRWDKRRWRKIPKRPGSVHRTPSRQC
D(2) dopamine receptor (Homo sapiens), sequence (P14416 whole entry, looked up): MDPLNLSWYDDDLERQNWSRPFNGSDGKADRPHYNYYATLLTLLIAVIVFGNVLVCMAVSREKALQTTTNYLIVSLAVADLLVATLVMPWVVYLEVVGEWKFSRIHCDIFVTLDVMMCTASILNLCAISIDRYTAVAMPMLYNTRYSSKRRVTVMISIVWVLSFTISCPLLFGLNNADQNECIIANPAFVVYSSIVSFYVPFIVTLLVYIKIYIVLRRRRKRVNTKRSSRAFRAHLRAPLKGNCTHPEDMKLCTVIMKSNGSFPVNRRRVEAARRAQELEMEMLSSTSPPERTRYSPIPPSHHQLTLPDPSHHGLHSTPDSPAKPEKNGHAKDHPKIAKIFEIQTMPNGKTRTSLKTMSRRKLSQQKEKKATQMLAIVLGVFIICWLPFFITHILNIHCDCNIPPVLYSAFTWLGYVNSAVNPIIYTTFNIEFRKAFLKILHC
Gonadotropin-releasing hormone receptor (Homo sapiens), sequence (P30968 whole entry, looked up): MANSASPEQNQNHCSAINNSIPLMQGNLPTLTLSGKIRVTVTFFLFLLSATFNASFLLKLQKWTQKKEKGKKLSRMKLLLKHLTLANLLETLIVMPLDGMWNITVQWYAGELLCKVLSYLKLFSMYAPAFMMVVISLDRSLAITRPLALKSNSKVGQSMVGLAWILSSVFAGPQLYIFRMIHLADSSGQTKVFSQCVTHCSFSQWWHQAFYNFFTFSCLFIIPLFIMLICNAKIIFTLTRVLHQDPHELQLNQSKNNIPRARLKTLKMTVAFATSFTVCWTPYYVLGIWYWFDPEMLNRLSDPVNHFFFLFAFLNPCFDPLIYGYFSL

CCCCC(CC)COC(=O)c1c(Br)c(Br)c(Br)c(Br)c1C(=O)OCC(CC)CCCC (stereo not drawn)
inactive: [1] | [2] | [3] | [4] | [5] | [6] | [7] | [8] | [9] | [10] | [11] | [12] | [13] | [14] | [15] | [16] | [17] | [18]

Cc1cccc(C)c1NC(=O)CN1CCCC1=O
inactive: [1] | [2] | [3] | [4] | [5] | [6] | [7] | [8] | [9] | [10] | [19] | [11] | [12] | [13] | [14] | [15] | [16] | [17] | [20] | [18]

CC(O)CN1CCN(CC(=O)[O-])CCN(CC(=O)[O-])CCN(CC(=O)[O-])CC1.[Gd+3] (stereo not drawn)
inactive: [1] | [2] | [3] | [4] | [5] | [6] | [7] | [8] | [9] | [10] | [19] | [11] | [12] | [13] | [14] | [16] | [17] | [20] | [18]

CCCC1COC(Cn2cncn2)(c2ccc(Cl)cc2Cl)O1 (stereo not drawn)
inactive: [1] | [2] | [3] | [4] | [5] | [7] | [8] | [9] | [19] | [11] | [12] | [13] | [15] | [16] | [17] | [20] | [18]

CN(C)C(=O)Nc1ccc(Cl)cc1
inactive: [1] | [2] | [3] | [4] | [5] | [6] | [7] | [8] | [10] | [19] | [11] | [12] | [13] | [14] | [15] | [16] | [17] | [18]

CCCCC(CC)COC(=O)c1ccc(C(=O)OCC(CC)CCCC)c(C(=O)OCC(CC)CCCC)c1 (stereo not drawn)
inactive: [1] | [2] | [3] | [4] | [5] | [6] | [7] | [8] | [9] | [10] | [19] | [11] | [12] | [13] | [14] | [16] | [20] | [18]

CN(C)N=O
inactive: [1] | [2] | [3] | [4] | [5] | [6] | [7] | [8] | [10] | [19] | [11] | [12] | [13] | [14] | [15] | [16] | [17] | [18]
